Reference: PubChem BioAssay AID1159580 (chemical genetic matrix, 2015)
About 2,000 (36%) of roughly 5,500 compounds were called active. Another 18% or so got no clear call; they are omitted. No stated cut-off is given here; in the data, active means normalized growth mostly below about 0.91 (no sharp cut-off); inconclusive means no clear call, values can overlap the other calls; inactive means mostly above about 0.92. Some of the results follow.

Test: chemical genetic growth profiling, strain panel (AID 1159580);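 further: tested at 20 µM; growth read once vehicle control cultures reached saturation at 30 °C; 1 = growth at the plate median or of vehicle wells; lower values mean less growth of the strain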
Settings: S. cerevisiae deletion strains, growth OD

Measured: normalized growth

Fc1cc(I)ccc1Nc1ccnc2cc(Cl)ccc12
inactive: locus YAR019C, strain CDC15, active compounds read low 0.977 | locus YBL105C, strain PKC1, active compounds read low 0.975 | locus YBR135W, strain CKS1, active compounds read low 0.981 | locus YBR136W, strain MEC1, active compounds read low 0.989 | locus YBR160W, strain CDC28, active compounds read low 0.978 | locus YDL017W, strain CDC7, active compounds read low 0.977 | locus YDL028C, strain MPS1, active compounds read low 0.979 | locus YDL101C, strain DUN1, active compounds read low 0.981 | locus YDL108W, strain KIN28, active compounds read low 0.986 | locus YDL132W, strain cdc53, active compounds read low 0.986 | locus YDL214C, strain PRR2, active compounds read low 0.911 | locus YDR052C, strain DBF4, active compounds read low 0.968 | locus YDR054C, strain cdc34, active compounds read low 0.974 | locus YDR226W, strain ADK1, active compounds read low 0.993 | locus YDR477W, strain SNF1, active compounds read low 0.949 | locus YER123W, strain YCK3, active compounds read low 0.901 | locus YER133W, strain GLC7, active compounds read low 0.948 | locus YFL009W, strain cdc4, active compounds read low 0.978 | locus YFL029C, strain CAK1, active compounds read low 0.98 | locus YFR003C, strain YPI1, active compounds read low 0.991 | locus YFR019W, strain FAB1, active compounds read low 0.943 | locus YFR028C, strain CDC14, active compounds read low 0.981 | locus YGR040W, strain KSS1, active compounds read low 0.918 | locus YGR052W, strain FMP48, active compounds read low 1.06 | locus YGR092W, strain DBF2, active compounds read low 0.954 | locus YHR079C, strain IRE1, active compounds read low 1 | locus YHR082C, strain KSP1, active compounds read low 0.974 | locus YHR205W, strain SCH9, active compounds read low 0.93 | locus YIL147C, strain SLN1, active compounds read low 0.981 | locus YJL095W, strain BCK1, active compounds read low 0.939 | locus YJL128C, strain PBS2, active compounds read low 0.978 | locus YJL157C, strain FAR1, active compounds read low 0.954 | locus YJR016C, strain ILV3, active compounds read low 0.975 | locus YJR066W, strain TOR1 (second series), active compounds read low 0.953 | locus YJR066W, strain TOR1, active compounds read low 0.958 | locus YKL048C, strain ELM1, active compounds read low 0.94 | locus YKL067W, strain YNK1, active compounds read low 0.934 | locus YKL101W, strain HSL1, active compounds read low 0.932 | locus YKL193C, strain SDS22, active compounds read low 0.991 | locus YKL203C, strain TOR2, active compounds read low 0.976 | locus YLR113W, strain HOG1, active compounds read low 0.915 | locus YLR133W, strain CKI1, active compounds read low 0.933 | locus YLR403W, strain SFP1, active compounds read low 0.95 | locus YML070W, strain DAK1, active compounds read low 0.933 | locus YMR001C, strain CDC5, active compounds read low 0.985 | locus YMR205C, strain PFK2 (second series), active compounds read low 0.937 | locus YMR277W, strain FCP1, active compounds read low 0.984 | locus YNL006W, strain LST8, active compounds read low 0.998 | locus YNL020C, strain ARK1, active compounds read low 0.912 | locus YNL161W, strain CBK1, active compounds read low 0.983 | locus YNL183C, strain NPR1, active compounds read low 0.957 | locus YNL207W, strain RIO2, active compounds read low 0.984 | locus YNL222W, strain SSU72, active compounds read low 0.996 | locus YNL307C, strain MCK1 (second series), active compounds read low 0.91 | locus YOL078W, strain AVO1, active compounds read low 0.981 | locus YOL136C, strain PFK27, active compounds read low 0.925 | locus YOR061W, strain CKA2, active compounds read low 0.966 | locus YOR119C, strain RIO1, active compounds read low 1.02 | locus YOR231W, strain MKK1, active compounds read low 0.95 | locus YOR329C, strain SCD5, active compounds read low 0.986 | locus YPL031C, strain PHO85, active compounds read low 0.911 | locus YPL153C, strain RAD53, active compounds read low 0.923 | locus YPL204W, strain HRR25, active compounds read low 0.912 | locus YPL209C, strain IPL1, active compounds read low 0.983 | locus YPL256C, strain CLN2, active compounds read low 0.951 | locus YPR025C, strain CCL1, active compounds read low 0.986 | locus YPR106W, strain ISR1, active compounds read low 0.973 | locus YPR111W, strain DBF20, active compounds read low 0.972 | strain NNK1, active compounds read low 0.973 | strain TSCII, active compounds read low 0.982
active: locus YHR030C, strain SLT2, active compounds read low 0.841
